Hits are enriched below; roughly 3.4% of the tested compounds scored in any of these assays.
PNC inhibitor: blocks assembly of the perinucleolar compartment; PC3M PTB-GFP, PNC prevalence imaging, 16 h; hits give low values; activity change (PNC), negative = inhibition, % at 10 µM; hit rate 3.1% among 140,000; AID 2417;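 active means readout at or below -70, meaning at least 70% loss of cells showing the perinucleolar compartment, a nuclear body marking cancer cells; inconclusive means readout between -30 and a set limit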;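 further: plate controls were DMSO wells for no effect and camptothecin positive control wells for full effect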
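Read-out is percentage of cells bearing a perinucleolar compartment, from automated 20x imaging of fixed, Hoechst-stained PC3M PTB-GFP cells. Cells were seeded 4 h, then exposed 16 h to compound (23 nl of library stock) in duplicate plates.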
HTT ATP protect: protects HTT-Q103 PC12 cells, measured by ATP; AID 1471; Potency, µM (series often up to 56.4 µM), without a hit: cytoprotection (ATP increase), usual class: activators; PC12 HTT-Q103 induced, cytoprotection, ATP luminescence, 40 h; hit rate 0.14% among 230,000; further: potency means the concentration at half of the fitted maximal effect; % of control where 0% means no effect; nearly all actives have a fitted effect of over 45% in size
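Huntington model: PC12 line, ecdysone-inducible HTTQ103 exon1–GFP, tebufenozide 100 nM. Test articles in a dose series. Endpoint luminescence from cellular ATP.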
NPSR antag: blocks cAMP signaling of the human neuropeptide S receptor | CHO-NPSR cells, cAMP TR-FRET, antagonist mode | Potency, µM (doses to about 38.3 µM), without a hit: top-dose activity change, negative = inhibition, actives largely listed as inhibitors | hit rate 1% among 220,000; further: potency means the concentration at half of the fitted maximal effect; on the % scale 0 is the no-effect control and ±100 the full control effect; nearly all actives have a fitted effect of over 50% in size
Target sequence (Q6W5P4 whole entry, looked up): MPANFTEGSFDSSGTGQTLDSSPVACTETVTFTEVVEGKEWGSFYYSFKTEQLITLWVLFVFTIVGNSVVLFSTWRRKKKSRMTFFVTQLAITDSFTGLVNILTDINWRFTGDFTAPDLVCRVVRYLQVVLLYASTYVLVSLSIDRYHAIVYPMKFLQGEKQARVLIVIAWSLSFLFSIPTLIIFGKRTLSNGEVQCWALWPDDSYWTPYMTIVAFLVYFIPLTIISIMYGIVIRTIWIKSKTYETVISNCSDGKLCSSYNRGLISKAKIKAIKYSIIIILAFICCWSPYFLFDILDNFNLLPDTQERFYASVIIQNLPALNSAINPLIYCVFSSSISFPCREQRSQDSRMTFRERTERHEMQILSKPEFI
IMPase Li inh: cell-permeable IMPase inhibitors with lithium potentiation; CHO-M1 cells, IP1 TR-FRET (IP-One), carbachol + lithium; Potency, µM (doses to about 59.4 µM), inactives show at the top dose activity, negative = IMPase inhibition, most hits filed as inhibitors; hit rate 0.35% among 210,000; AID 1457;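 further: IP1 builds up when IMPase is blocked and the TR-FRET signal falls; potency means the concentration at half of the fitted maximal effect; plate controls were basal vehicle for no effect and high inhibitor control for full effect; nearly all actives have a fitted effect of over 50% in size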
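CHO cells stably expressing M1 receptor (2000/well) were cultured 16–30 h, then exposed to compounds with a small lithium addition for 30 min at 37C. IP1 was measured by TR-FRET competition; AC50 from Hill fits.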
IMPase inh: cell-permeable inhibitors of inositol monophosphatase (IMPase); 120,000 tested, under 10 active; inhibition (IP1 accumulation), % at 46.1 µM; P97697; CHO-M1 cells, IP1 accumulation, HTRF TR-FRET ratio; AID 901; active means well fitted curve in the direction sought with a large enough effect in the signal ratio, not every such curve was filed as active; inconclusive means small, poorly fitted or top-dose-only effect, or a change in a side signal; inactive means no such curve, though single readings can be large or run the other way; the % refers to the signal ratio;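 further: cells stimulated with carbachol in lithium chloride buffer; plate controls were DMSO basal wells for no effect and reference inhibitor wells for full effect; higher means more IMPase inhibition seen as more IP1 and lower FRET ratio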
Target sequence (P97697 whole entry, looked up): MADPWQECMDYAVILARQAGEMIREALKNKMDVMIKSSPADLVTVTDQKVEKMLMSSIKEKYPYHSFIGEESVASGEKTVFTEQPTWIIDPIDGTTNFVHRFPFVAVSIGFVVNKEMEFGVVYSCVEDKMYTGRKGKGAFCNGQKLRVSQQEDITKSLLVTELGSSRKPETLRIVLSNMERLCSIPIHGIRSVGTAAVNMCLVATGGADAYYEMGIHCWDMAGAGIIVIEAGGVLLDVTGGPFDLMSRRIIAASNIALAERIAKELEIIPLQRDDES
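CHO-M1 cells (CHO stably expressing M1 receptor), compound up to 46 uM final, stimulated with carbachol (50 uM as added) in buffer with 50mM LiCl, pH 7.4, 30 min at 37C. Cytosolic IP1 read by TR-FRET; AC50 from Hill fits.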
HTT aggregate: mutant huntingtin aggregation inhibition | Potency, µM (doses to about 46.1 µM), inactives show at the highest dose activity change, negative = inhibition, most hits filed as inhibitors | PC12 HttQ103-GFP aggregates, Acumen cytometry, 40 h | hit rate 1.1% among 220,000; further: potency means the concentration at half of the fitted maximal effect; on the % scale 0 is the no-effect control and ±100 the full control effect; nearly all actives have a fitted effect of over 60% in size
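Inducible Q103 Huntingtin exon 1–GFP PC12 line, 1500 cells/well in phenol red free DMEM with 5% equine and 5% calf serum. Tebufenozide 100 nM induced expression; compounds titrated; aggregates quantified by cytometry.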
Numbers without * were called inactive; ? = inconclusive; · = not tested or not shown; ! = not confirmed by another sample; [ ] = another dose, or the depositor's remark. Unless noted, the call rests on the fitted dose curve; in most records, active means well fitted curve in the direction sought with a large enough effect; inconclusive means small, poorly fitted or top-dose-only effect, or another doubt; inactive means no such curve, though single readings can be large; an effect the other way counts as inactive or inconclusive.

SMILES	PNC inhibitor	HTT ATP protect	NPSR antag	IMPase Li inh	IMPase inh	HTT aggregate
CCc1c(C#N)c(N)nc(SCC(=O)OCc2ccccc2)c1C#N	-23	0%[10 µM]	-14%[46.1 µM]	-2%[38.3 µM]	0	6%
Cc1ccc(/C=N/NC(=O)c2cccs2)o1	-83*	16%[10 µM]	10%	2%	·	16%
CCOC(=O)c1c(NC(=O)CC(C)C)sc(C(C)=O)c1C	-100*	15%[10 µM]	?	7%	6	-15%
COc1ccccc1-c1cc(C(F)(F)F)nc(S(=O)(=O)CCCC(=O)NC(C)C)n1	7	-108%	?	6%[38.3 µM]	6	-17%[9.22 µM]
CCCOc1ccc(C2C(C(=O)c3ccc(C)o3)=C(O)C(=O)N2Cc2cccnc2)cc1 (stereo not drawn)	33	-1%[0.074 µM]	?	10µM*	-27	7%
O=C(C1CCCN(S(=O)(=O)c2cccc3nonc23)C1)N1CCC(Cc2ccccc2)CC1 (stereo not drawn)	19	-39%	?	-5%[38.3 µM]	17	35µM*
O=c1c2cn[nH]c2[nH]c(=S)n1-c1cccc2ccccc12	-113*	·	-21%	?	·	5%
Cc1cccc(NC(=S)N2CCCCCC2)c1	-106*	·	-2%	-3%	·	-3%
COc1ccc(NC(=O)c2sc3nc(-c4ccc(OC)cc4)cc(C(F)(F)F)c3c2N)cc1	·	·	·	·	2	·
Cc1ccc(CN2CCN(C3CCOCC3)CC2CCO)cc1 (stereo not drawn)	·	-25%	-14%	·	·	-3%
COc1ccc(NC(=O)c2nc3nc(C)cc(C(F)F)n3n2)c(C)c1	·	·	·	·	3	·
CCOCCn1c(N2CCN(c3ccccc3)CC2)nc2c1c(=O)n(C)c(=O)n2C	?	2%	17%[46.1 µM]	3%[38.3 µM]	4	-12%
Cc1cc(C(=O)CC#N)c(C)n1-c1ccc(OC(F)F)cc1	-8	2%[10 µM]	-6%[46.1 µM]	4%[38.3 µM]	-2	8.9µM*
CCN1CCN(C(=O)Cn2cnc3sc(C)c(S(=O)(=O)N4CCN(c5ncccn5)CC4)c3c2=O)CC1	·	-18%	9%	1%	·	1%
CCSc1nnc(NC(=O)c2cc3c(s2)CCCC3)s1	?	-20%	0%[46.1 µM]	5.6µM*	-14	24%
CCC1=C(OC(=O)N(CC)CC)N2C(=O)OC(=NCCOC)[C@]2(C)[C@H]2C1=CC[C@H]1C(=O)N(CC(=O)OC)C(=O)[C@H]12	·	-32%	·	0%	·	·
COC(=O)[C@H]1C[C@@H]1[C@H](NC(C)=O)c1ccccc1	·	-31%	·	-10%	·	·
O=C(c1ccc(CN2CCOCC2)cc1)N1CCC(Cc2ccccc2)CC1	-29	0%	-5%[46.1 µM]	5%[38.3 µM]	3	-31%
Cc1ccc(Cn2ccc(NC(=O)c3cc(-c4ccc5c(c4)OCO5)on3)n2)cc1	-3	-7%	22%[46.1 µM]	11µM*	1	4%
COCC(C)NC(=O)CSc1nnc(-c2cccc(S(=O)(=O)N3CCCCC3)c2)o1 (stereo not drawn)	·	·	1%	8%	·	4%
CCn1ncc(C2=NOC(C(=O)NCc3ccc(Cl)cc3)C2)c1C (stereo not drawn)	-82*	-111%	?	11%[38.3 µM]	7	?
CCCCCCn1c(CN2CCN(C)CC2)nc2c1c(=O)n(C)c(=O)n2C	-122*	-12%	6%[46.1 µM]	3%	-8	-24%
COC(=O)c1nc(-c2ccccc2)oc1N1CCOCC1	·	-42%	16%	-3%	·	10%
C=CC1=C2C=C(C3CC3)N(CCCOC(C)C)C=C2C(=O)C(C)(OC(=O)c2ccco2)C1=O (stereo not drawn)	·	-24%[10 µM]	·	6%	·	·
COc1cccc(/C=N/Nc2nc3ccccc3n3cnnc23)c1	64	-8%[1.9 µM]	8%	11%	4	-12%
SMILES	PNC inhibitor	HTT ATP protect	NPSR antag	IMPase Li inh	IMPase inh	HTT aggregate
NCCC[C@@H](CC(=O)N[C@@H]1CCNC[C@H]1C(=O)N[C@H](CC(=O)N[C@@H](CCC(=O)O)CC(=O)O)Cc1ccccc1)NC(=O)C[C@H](Cc1ccccc1)NC(=O)[C@@H]1CNCC[C@H]1N	·	3%[1.9 µM]	·	5%	·	·
CC(=O)c1ccccc1OCC(O)Cn1c(CO)nc2ccccc21 (stereo not drawn)	·	·	·	·	-3	·
COc1ccccc1N1CCN(CCCNc2cc(=O)n(C)c(=O)n2C)CC1	·	32µM*!	-4%[46.1 µM]	11%	8	24%
COc1ccccc1-[n+]1c(C)cc(/C=C2\Sc3ccccc3N2C)cc1C	·	-80%[10 µM]	6.3µM*	·	·	0.89µM*
Nc1[nH]n2c(=O)cc(-c3ccccc3)nc2c1N=Nc1ccccc1	26	-79%	-13%[46.1 µM]	4%[38.3 µM]	-3	3.2µM*
O=C(OC1CCOC1=O)c1cc(-c2ccc(Br)cc2)nc2ccccc12 (stereo not drawn)	-119*	-3%[10 µM]	-30%[46.1 µM]	-16%	-14	11%
COc1cccc(-c2nnc(SCC3CNC(=O)O3)n2-c2ccc(Cl)cc2)c1 (stereo not drawn)	81	-4%[10 µM]	-25%[46.1 µM]	·	-2	2%
S=c1nc(-c2ccccc2)n(Cc2cccnc2)c2c1CCCC2	·	7%[10 µM]	-1%	·	·	-1%[9.22 µM]
O=C(Nc1ccc(Cl)cc1)Nc1nnc(CSCc2ccccc2Cl)s1	-19	18%[10 µM]	7%[46.1 µM]	8%	5	?
O=C(Nc1nccs1)c1ccc(COc2ccccc2Br)o1	-88*	-4%[10 µM]	-16%[46.1 µM]	3%	1	?
CCCCCCCC1Cc2ccccc2C(C(C(=O)OC)C(=O)OC)N1C(=O)OC (stereo not drawn)	·	-21%	·	4%	·	·
COc1cc(C(=O)N2CCN=C2c2ccccc2)cc(OC)c1OC	-100*	1%	-10%[46.1 µM]	-17%[38.3 µM]	0	26%
N#Cc1c(SCC(=O)OCc2ccccc2)nsc1SCC(=O)OCc1ccccc1	-101*	-3%	-4%[46.1 µM]	18%[38.3 µM]	4	15%[9.22 µM]
Cc1cc2ncc(-c3ncc(C(F)(F)F)cc3Cl)cn2n1	-81*	-28%[10 µM]	2%[46.1 µM]	-7%[38.3 µM]	?	10%
Cc1nc(-c2ccc(Br)cc2)ccc1C(=O)O	?	·	-17%	8.9µM*	·	4%
NC(N)=NC[C@H](N)C(=O)O	·	-5%[10 µM]	·	0%	·	·
Fc1ccc(NCc2nnc(SCc3nnc(-c4ccccc4)o3)n2Cc2ccccc2)cc1	-14	19%[10 µM]	?	1%[38.3 µM]	6	13µM*
Cc1ccc(NCc2nnc(SCC#N)o2)c(C)c1	-100*	18%[10 µM]	-6%[46.1 µM]	6%	10	-1%
CCOC(=O)C1CCN(c2nc(-c3ccccc3)nc3c2oc2ccccc23)CC1	?	-26%[0.074 µM]	13µM*	37%[38.3 µM]	-4	1%
COC(=O)[C@@]1(Cc2ccccc2)[C@H]2c3cc(C(=O)N4CCCC4)n(Cc4ccccc4)c3C[C@H]2CN1C(=O)c1ccccc1	·	-54%	·	21%	·	·
COc1ccccc1C(=O)N1CCN(S(=O)(=O)c2ccccc2)CC1	46	-4%	-18%[46.1 µM]	-23%[38.3 µM]	-9	-25%
COc1c2c(c3c(c1CCC(=O)O)OC(C)(C)C=C3)OC(C)(C)C=C2	·	-13%[10 µM]	·	3%	·	·
CCC(C)(C)C(=O)O[C@@H]1C[C@@H](C)C=C2C=C[C@H](C)[C@H](CC[C@@H]3C[C@@H](O)CC(=O)O3)[C@H]21	·	-72%	·	·	·	·

Bioassay records (PubChem BioAssay)
